# According to PubChem BioAssay (NCATS):
# Calls of active or inactive are those of the source. The call rests on the fitted dose curve; in most records, active means well fitted activation curve with a large enough effect; inconclusive means small, poorly fitted or top-dose-only effect; inactive means flat fitted curve, though single readings scatter.
# Experiment: Confirmation and Secondary Assay for Modulators of Hemoglobin Beta Chain Splicing at IVS2 654 locus (AID 910);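 further: HeLa cells stably carrying EGFP split by mutant beta-globin IVS2-654 intron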
# Conditions: HeLa EGFP-654 splicing reporter, GFP fluorescence, 48 h; series mostly up to 46.1 µM
# Procedure, shortened: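 HeLa cells stably expressing EGFP interrupted by β-globin IVS2-654 intron, seeded overnight in Opti-MEM/2% FCS, then treated 2 days at 37 °C. Restored splicing read as total peak GFP intensity per well by laser scanning cytometry (488 nm excitation, 500–520 nm emission); 500 nM antisense PNA as control.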
row,SMILES,outcome
1,CC(CCc1ccccc1)NCC(O)c1ccc(O)c(C(N)=O)c1 (stereo unspecified),inactive
2,CN1CCC(=C2c3ccccc3Sc3ccccc32)CC1,inactive
3,COc1ccc(C2C(=O)c3ccccc3C2=O)cc1,inactive
4,O=C1OCCN1/N=C/c1ccc([N+](=O)[O-])o1,inactive
5,CCn1cc(C(=O)O)c(=O)c2cnc(N3CCCC3)nc21,inactive
6,CCOc1ccc2nc3cc(N)ccc3c(N)c2c1,inactive
7,CCCCOc1cc(C(=O)NCCN(CC)CC)c2ccccc2n1,inactive
8,C/C=C(/C(=C/C)c1ccc(O)cc1)c1ccc(O)cc1,inactive
9,CCN(CCCCOC(=O)c1ccc(OC)c(OC)c1)C(C)Cc1ccc(OC)cc1 (stereo unspecified),inactive
10,CCCCOc1ccc(OCCCN2CCOCC2)cc1,inactive
11,O=C1c2ccccc2C(=O)C1c1ccccc1,inactive
12,CC(C)(C)CC(C)(C)c1ccc(O)c(Cc2ccc(Cl)cc2Cl)c1,inactive
13,CCN1CCN(c2cc3c(cc2F)c(=O)c(C(=O)O)cn3C2CC2)CC1,inactive
14,Oc1c(I)cc(I)c2cccnc12,inactive
15,CN(C(=O)CN(CCO)CC(=O)N(C)C(C)(C)Cc1ccccc1)C(C)(C)Cc1ccccc1,inactive
16,COc1ccc(CCN2CCC(Nc3nc4ccccc4n3Cc3ccc(F)cc3)CC2)cc1,inactive

row,SMILES,outcome
1,Cc1c(C(N)=O)cc([N+](=O)[O-])cc1[N+](=O)[O-],inactive
2,CCN(CC)C(=O)N1CCN(C)CC1,inactive
3,CCCCC(CC)CN=C(N)NC(N)=NCCCCCCN=C(N)NC(N)=NCC(CC)CCCC (stereo unspecified),inactive
4,CC(=O)Nc1c(I)cc(I)c(C(=O)O)c1I,inactive
5,CN1CCN(C(c2ccccc2)c2ccccc2)CC1,inactive
6,CCOc1ccc(Cc2nccc3cc(OCC)c(OCC)cc23)cc1OCC,inactive
7,CCCCOc1ccc(C(=O)CCN2CCCCC2)cc1,inactive
8,CCOC(=O)n1ccn(C)c1=S,inactive
9,CCC(=O)c1c(O)cc(O)cc1O,inactive
10,CC(C)(Oc1ccc(Cl)cc1)C(=O)O,inactive
11,COc1cc(OC)cc(OC)c1,inactive
12,CO/N=C1\CN(c2nc3c(cc2F)c(=O)c(C(=O)O)cn3C2CC2)CC1CN (stereo unspecified),inactive
13,COc1c2occc2c(OC)c2c(=O)cc(C)oc12,inactive
14,CCN(CCCc1ccccc1)CCCc1ccccc1,inactive
15,O=C(OCC(O)CO)c1ccccc1Nc1ccnc2cc(Cl)ccc12 (stereo unspecified),inactive
